Tcruzi prolif: T. cruzi proliferation inhibition. inhibition, % at 8.34 µM. T. cruzi beta-gal in NIH3T3, GalScreen luminescence, 90 h. 77,000 compounds, 5.9% hits;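 active = mean inhibition above about 93%, with at least 55% of replicates each passing it, limit read from the data, passing the limit was not always enough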
Pf Dd2 growth: blocks growth of Plasmodium falciparum Dd2 parasites; P. falciparum Dd2 growth, SYBR Green, 72 h; stronger effect = lower value; AID 1159554; 94,000 compounds, 2.3% hits; activity change, % at 10 µM; in the data active = activity change below about -80%
C diff growth: blocks growth of Clostridium difficile. 86,000 compounds, 0.25% hits. Clostridium difficile clinical isolate growth, OD600, 24 h; stronger effect = lower value. growth activity, negative = inhibition, % at 16 µg/mL (by protocol);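 active = mean growth activity at or below -80% and every replicate also at or below -80%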;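 note: 0% = DMSO wells and -100% = levofloxacin 16 µg/mL wells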
* marks the source's active call; other numbers are inactive results; ? = inconclusive; · = no result shown. Hits are enriched below; roughly 6.7% of the tested compounds scored in any of these assays.

SMILES	Tcruzi prolif	Pf Dd2 growth	C diff growth
COc1ccc(S(=O)(=O)N(C)C[C@H]2OCCCC[C@@H](C)Oc3ccc(NC(=O)c4ccccc4)cc3C(=O)N([C@H](C)CO)C[C@@H]2C)cc1	83.7	-44.5	16.7
CC(C)OC(=O)N(C)C[C@@H]1OCc2ccccc2-c2ccccc2C(=O)N([C@H](C)CO)C[C@@H]1C	22.1	21.0	0.0
COc1ccc2c3c(n(C)c2c1)[C@@H](CO)NCC31CCN(Cc2cc(-c3ccccc3)on2)CC1	·	-72.0	-18.2
CCCNC(=O)N1CC2(CN(C(=O)c3cccc(F)c3)C2)c2c([nH]c3cc(OC)ccc23)[C@@H]1CO	·	5.8	-9.2
CCC(=O)N1CC2(C1)CN(S(=O)(=O)c1ccccc1)[C@H](CO)c1[nH]c3cc(OC)ccc3c12	·	-16.9	-4.2
N#C[C@H]1[C@@H](c2ccc(C#Cc3ccccc3F)cc2)[C@H](CO)N1C(=O)C1CCC1	94.4	-22.7	-12.8
C[C@@H]1CN([C@@H](C)CO)C(=O)c2cccc(NC(=O)CCCCCC(=O)Nc3ccccc3N)c2O[C@H]1CN(C)CC1CCCCC1	·	-88.9*	-4.6
C/C=C/c1ccc2c(c1)[C@@H]1[C@@H](CCN1C(=O)c1cnccn1)[C@H](CO)N2	73.1	-2.9	-2.6
C[C@H]1CN([C@@H](C)CO)S(=O)(=O)c2ccc(C#CCN(C)C)cc2O[C@@H]1CN(C)S(=O)(=O)c1cccc(F)c1	·	-44.6	5.1
COc1ccc(S(=O)(=O)N(C)C[C@H]2Oc3cc(C#CC4CCCC4)ccc3S(=O)(=O)N([C@H](C)CO)C[C@H]2C)cc1	45.2	-50.7	5.6
COc1ccc(NC(=O)Nc2ccc3c(c2)CC(=O)N([C@@H](C)CO)C[C@@H](C)[C@H](CN(C)C(=O)Nc2c(C)noc2C)O3)cc1	26.3	11.9	-5.6
CCCN(C)C[C@H]1OCCCC[C@@H](C)Oc2ccc(NS(=O)(=O)c3ccc(C)cc3)cc2C(=O)N([C@H](C)CO)C[C@@H]1C	90.5	-52.3	14.2
COc1ccc2c3c([nH]c2c1)[C@@H](CO)N(C(=O)NC(C)C)CC31CN(Cc2ccccc2)C1	·	-56.4	-5.8
C[C@@H]1CN([C@@H](C)CO)C(=O)c2cc(NC(=O)Nc3cccc4ccccc34)ccc2O[C@@H](C)CCCCO[C@@H]1CN(C)S(=O)(=O)c1cccs1	-8.5	-90.0*	0.0
CCCC(=O)Nc1ccc2c(c1)C(=O)N(C)C[C@H](OC)[C@H](C)CN(C)[C@@H](C)CO2	24.7	30.2	-3.7
C[C@@H]1CN([C@@H](C)CO)C(=O)c2c(c3ccccc3n2C)-c2ccccc2CO[C@H]1CN(C)S(=O)(=O)c1ccc([N+](=O)[O-])cc1	·	-76.3	-28.2
C[C@@H]1CN([C@H](C)CO)C(=O)c2cc(NC(=O)Nc3ccc(F)cc3)ccc2O[C@@H](C)CCCCO[C@@H]1CN(C)S(=O)(=O)c1cccs1	-47.4	-84.0*	-4.5
COc1cccc(S(=O)(=O)N2CCC3(CC2)CN[C@@H](CO)c2[nH]c4cc(OC)ccc4c23)c1	·	-92.3*	-5.2
COc1ccc(C#Cc2cnc3c(c2)C(=O)N([C@@H](C)CO)C[C@H](C)[C@H](CN(C)C(=O)c2ccccc2F)O3)cc1	26.8	-81.7*	3.1
C[C@@H]1CCCCO[C@@H](CN(C)C(=O)Nc2ccc(F)cc2)[C@H](C)CN([C@H](C)CO)C(=O)c2cc(NC(=O)Nc3ccccc3)ccc2O1	112.4*	-22.2	3.0
COc1ccc(CN2CC3(C2)CN(C(=O)CN(C)C)[C@H](CO)c2[nH]c4cc(OC)ccc4c23)cc1	·	-88.4*	6.1
O=C(C[C@@H]1C=C[C@@H](NC(=O)C2CCC2)[C@H](CO)O1)NC1CCC1	·	-87.1*	-1.1
C[C@@H]1CN([C@H](C)CO)S(=O)(=O)c2ccc(/C=C/c3ccccc3)cc2O[C@@H]1CN(C)C(=O)NC1CCCC1	82.1	-39.1	10.1
O=C(C[C@H]1C=C[C@H](NC(=O)Cc2ccccn2)[C@H](CO)O1)NCCc1ccccc1	·	-92.4*	-4.3
CO[C@H]1CN(C)C(=O)c2cc(NC(=O)c3ccc4c(c3)OCO4)ccc2OC[C@H](C)NC[C@H]1C	-5.5	18.4	-1.0
SMILES	Tcruzi prolif	Pf Dd2 growth	C diff growth
COc1ccc(NC(=O)Nc2ccc3c(c2)C(=O)N([C@H](C)CO)C[C@H](C)[C@H](CN(C)Cc2ccccc2)OCCCC[C@@H](C)O3)cc1	85.9	-29.0	-0.1
COc1ccc(C#Cc2ccc3c(c2)O[C@@H](CN(C)C(=O)Nc2cccc(OC)c2)[C@@H](C)CN([C@H](C)CO)S3(=O)=O)cc1	53.0	-88.9*	·
C[C@H]1CN([C@@H](C)CO)C(=O)c2cccc(NC(=O)CCCCCC(=O)Nc3ccccc3N)c2O[C@H]1CN(C)S(=O)(=O)c1ccc(F)cc1	·	?	-1.8
C[C@@H](O)C#Cc1cnc2c(c1)C(=O)N([C@@H](C)CO)C[C@H](C)[C@H](CN(C)C(=O)c1ccncc1)O2	91.3	16.7	-1.9
CCCN(C)C[C@H]1OCCCC[C@@H](C)Oc2ccc(NS(=O)(=O)c3ccc(C)cc3)cc2C(=O)N([C@@H](C)CO)C[C@H]1C	55.3	-86.1*	5.6
COc1ccc(S(=O)(=O)Nc2ccc3c(c2)C(=O)N([C@H](C)CO)C[C@@H](C)[C@H](CN(C)C(=O)Nc2ccc4c(c2)OCO4)OCCCC[C@@H](C)O3)cc1	64.8	-41.5	4.6
O=C(c1ccc(F)cc1)N1C[C@@H]2N[C@H](C1)C2c1ccc(-c2ccccc2F)cc1 (stereo partly specified)	·	-32.4	70.9
COc1ccc2c3c([nH]c2c1)[C@H](CO)N(S(C)(=O)=O)CC31CCN(C(=O)CN(C)C)CC1	·	-28.3	0.7
O=C(c1cccc(F)c1)N1CCCCN2[C@H](CO)[C@H](c3ccc(-c4cccnc4)cc3)[C@H]2C1	60.3	-6.1	-3.0
COc1cccc(C#Cc2ccc3c(c2)O[C@@H](CN(C)C(=O)c2ccccn2)[C@H](C)CN([C@@H](C)CO)S3(=O)=O)c1	?	-83.6*	6.7
COc1ccc(-c2cnc3c(c2)C(=O)N([C@@H](C)CO)C[C@H](C)[C@H](CN(C)C(=O)CN(C)C)O3)cc1	49.3	25.6	-2.2
Cc1ccc(S(=O)(=O)Nc2ccc3c(c2)C(=O)N([C@@H](C)CO)C[C@H](C)[C@@H](CN(C)C(=O)Nc2ccc(C(F)(F)F)cc2)OCCCC[C@@H](C)O3)cc1	90.8	-78.9	-0.6
Cc1noc(C)c1S(=O)(=O)Nc1ccc2c(c1)C(=O)N([C@H](C)CO)C[C@@H](C)[C@@H](CN(C)CC1CCCCC1)OCCCC[C@@H](C)O2	19.3	-63.1	9.1
COc1ccc(S(=O)(=O)Nc2ccc3c(c2)C(=O)N([C@@H](C)CO)C[C@@H](C)[C@@H](CN(C)C(=O)Nc2ccc(C(F)(F)F)cc2)OCCCC[C@@H](C)O3)cc1	54.0	-24.4	13.1
COCC(=O)N(C)C[C@H]1Oc2ncc(-c3ccc(C#N)cc3)cc2C(=O)N([C@H](C)CO)C[C@H]1C	·	10.0	0.5
COc1ccc2c3c(n(C)c2c1)[C@H](CO)N(Cc1ccccc1OC)CC31CN(CC2CCOCC2)C1	·	-88.5*	6.6
CCCNC(=O)[C@H]1[C@H](CO)[C@H]2Cn3c(ccc(C4=CCCC4)c3=O)[C@@H]1N2C(C)=O	-3.8	4.9	-1.5

Assay outcomes from PubChem BioAssay.
